GLP1R cytotox = cytotoxic in the GLP-1 receptor inverse agonist counter-screen. 410,000 tested, 0.13% active. Potency, µM (doses to about 38.3 µM), usual class: inhibitors. HEK293 cAMP-luciferase reporter cells, luminescence, 24 h;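 also: loss of luciferase light is scored as toxicity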
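A 23 nL compound transfer followed 12 hours of cell culture at 37 deg C; exposure then lasted 24 hr. Luciferase assay detection reagent was dispensed and plates read for luminescence after a 12 min room-temperature wait.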
GLP1R inv ag = acts as inverse agonist at human GLP-1 receptor; Potency, µM (highest dose often 38.3 µM), hits mostly inhibitors; AID 624417; HEK293 GLP-1R CRE-luciferase, luminescence, 24 h; GLP-1R form is constitutively active; 410,000 tested, 1.6% active; also: nearly all actives have a fitted effect of over 55% in size
Target sequence (P43220 whole entry, looked up): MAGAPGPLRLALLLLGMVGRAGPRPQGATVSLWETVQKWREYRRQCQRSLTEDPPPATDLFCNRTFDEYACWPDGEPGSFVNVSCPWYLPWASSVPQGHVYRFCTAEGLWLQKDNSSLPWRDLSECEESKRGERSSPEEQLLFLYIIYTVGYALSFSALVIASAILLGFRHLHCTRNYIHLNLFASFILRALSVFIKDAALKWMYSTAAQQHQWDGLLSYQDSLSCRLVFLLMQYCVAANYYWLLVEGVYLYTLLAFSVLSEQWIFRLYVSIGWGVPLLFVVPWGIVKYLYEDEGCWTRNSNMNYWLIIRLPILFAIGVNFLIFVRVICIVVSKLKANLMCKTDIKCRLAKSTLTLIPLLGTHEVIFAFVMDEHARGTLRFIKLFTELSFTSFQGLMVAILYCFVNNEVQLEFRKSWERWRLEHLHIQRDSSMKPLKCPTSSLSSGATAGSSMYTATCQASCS
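Luminescence readout: a drop in cAMP-driven luciferase signal flags inverse agonism at a constitutively active GLP-1R stably expressed in HEK293. Compound exposure lasted 24 hr at 37 deg C, 5% CO2.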
GLP-1R agonist = agonists of human GLP-1 receptor. P43220. HEK293 GLP-1R CRE-luciferase, luminescence, 4-6 h; cells express a hypersensitive GLP-1R form. Potency, µM (doses to about 45.6 µM), most hits filed as activators. 380,000 tested, 0.007% active
BRCA1 expr up = BRCA1 expression activation. Potency, µM (titrated, usually from 46.1 µM), actives largely listed as activators. MCF7-BRCA1-FFLuc reporter, luminescence, 48 h; response scale: scaled: vehicle 0%, 10 µM genistein 100%. AID 624202. 380,000 tested, 1.1% active; also: nearly all actives have a fitted effect of over 80% in size
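Compounds are tested at multiple concentrations on MCF7 BRCA1-luciferase reporter cells seeded at 2000 per well; after 48 h, a single luminescence end-point is taken and curves fitted to the normalized data.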
Large screens that a line does not name were inactive. A selection: hits, their analogues and other compounds. The true share with any hit is near 2.6%. Calls follow the shape of the dose curve; as a rule, active = well fitted curve in the direction sought with a large enough effect; inconclusive = small, poorly fitted or top-dose-only effect, or another doubt; inactive = no such curve, though single readings can be large; an effect the other way counts as inactive or inconclusive.

COc1ccc2nc(NC3=NCCN3)sc2c1	BRCA1 expr up 1.26µM
CCOC(=O)C(C(=O)OCC)C(Nc1ccc(Br)cc1)c1ccccc1 (centres undefined)	GLP1R cytotox inconclusive, GLP1R inv ag inconclusive
CCOC(=O)[C@]12Cc3cc(OC)ccc3[C@H]1N(C)C(=O)c1cc(OC)ccc12	GLP1R inv ag inconclusive
C=C1C(=O)[C@@]23C[C@H]4[C@@H]5[C@@]6(C)CCC[C@@]57[C@@H]2[C@@H](O)[C@@H]1C[C@H]3[C@H]7N4C6	GLP1R cytotox inconclusive, GLP1R inv ag 8.9µM
Cc1ccccc1-n1c(/C=C/c2c(C)[nH]c3ccccc23)nc2ccccc2c1=O	GLP1R inv ag 4µM (no result: GLP-1R agonist, BRCA1 expr up)
Clc1ccccc1CNC1CN2CCC1CC2 (centres undefined)	none
COC(=O)C1=C(c2ccc(F)cc2OCc2ccccc2)C[C@@H]2CC[C@H]1N2C(=O)NCc1ccccc1C(F)(F)F	GLP1R inv ag 12.6µM
CC(C)n1c(/C=C/[C@H](O)C[C@H](O)CC(=O)O)c(-c2ccc(F)cc2)c2ccccc21	GLP1R inv ag 3.16µM
CN1CCC2(CC1)c1ccccc1-c1ccccc12	GLP1R cytotox inconclusive, GLP1R inv ag 11µM
CCCNC(=O)C1(C)CCN(Cc2ccc3ccccc3c2Br)C1 (centres undefined)	GLP1R inv ag inconclusive
COc1ccc(-n2nc(C(=O)NCC(=O)N3CCC4(CC3)OCCO4)c3ccccc3c2=O)cc1OC	BRCA1 expr up 10µM
CN(C)CCCN(C(=O)CCc1ccccc1)c1nc2ccc(Br)cc2s1	GLP1R cytotox inconclusive, GLP1R inv ag 6.31µM
Cc1ccc(NCc2cccn2-c2nnc(N3CCC(C(=O)NCc4ccc(OC(C)C)cc4)CC3)s2)cc1	GLP1R inv ag 10µM (no result: GLP-1R agonist, BRCA1 expr up)
COc1ccc(CN2CCN(C(=O)COc3ccc4ccccc4c3)CC2)c(OC)c1	GLP1R inv ag 10µM
COC(=O)C1=C(c2ccc(-c3ccccc3)c(F)c2)C[C@@H]2CC[C@H]1N2C(=O)N1CCC(O)CC1	GLP1R inv ag 12.6µM
C[C@@H]([C@@H](O)c1ccccc1)N(C)C(=O)Cc1ccccc1	none
CCOP(=O)(OCC)c1nc(-c2ccc(Br)cc2)oc1N1CCCCC1	GLP1R inv ag 8.91µM
CC(C)C(=O)N1CCC(CN=Cc2c(O)n(C3CCCCC3)c(=O)n(C3CCCCC3)c2=O)CC1	GLP1R inv ag 2.8µM
C=CC[C@@H](CC(=O)N(CCO)Cc1ccccc1)C(=O)N[C@H](COC(=O)[C@H](CC=C)CC(=O)OC(C)(C)C)Cc1c[nH]c2ccccc12	GLP1R inv ag inconclusive
C=C1C(=O)OC2CC(C)C3C=CC(=O)C3(C)C(O)C12 (centres undefined)	GLP1R inv ag inconclusive
Cc1ccc(NC(=S)NCc2ccc3c(c2)OCO3)cc1	GLP1R cytotox inconclusive, GLP1R inv ag inconclusive
C[C@@H]1CCCCO[C@@H](CN(C)Cc2ccc(C(F)(F)F)cc2)[C@@H](C)CN([C@H](C)CO)C(=O)c2cc(N(C)C)ccc2O1	GLP1R cytotox inconclusive, GLP1R inv ag inconclusive
O=S(=O)(NC1CN2CCC1CC2)c1ccc(Cl)cc1 (centres undefined)	GLP1R cytotox inconclusive
CCCCC[C@H]1CCCCC[C@H](O)C[C@@H](O)[C@H](O)/C=C/C(=O)O1	none
CC(C)c1ccc(NC(=O)C2CCC(CNS(=O)(=O)c3ccc4c(c3)CCCC(=O)N4)CC2)cc1 (centres undefined)	GLP1R inv ag inconclusive (no result: GLP-1R agonist)
C=C1C(=O)OC2CC1C(O)CC(C)=CCCC(C)=CC(O)CC2C (centres undefined)	GLP1R cytotox inconclusive, GLP1R inv ag 2.24µM
Cn1c(O)c(/C=N/Nc2ccccc2)c(=O)n(C)c1=O	GLP1R cytotox inconclusive, GLP1R inv ag 10µM
C[C@]12CC[C@@H](O)CC1=CCC1C2CC[C@@]2(C)C1CC[C@@H]2N (some centres undefined)	GLP1R inv ag 11.2µM
Cc1ccccc1NC(=O)Nc1nc(C(N)C2CCCCC2)cs1 (centres undefined)	GLP1R cytotox inconclusive, GLP1R inv ag inconclusive
Cc1nc2c(=O)n(C)c(=O)nc-2n(C)n1	GLP1R cytotox 2µM
C=CCC1(C(C)CCC)C(=O)NC(=O)NC1=O (centres undefined)	none (no result: GLP1R cytotox, GLP1R inv ag, BRCA1 expr up)
O=C(CN1c2ccccc2Sc2ccccc21)NNC(=O)Nc1ccc(Cl)cc1	GLP1R cytotox inconclusive, GLP1R inv ag 1.41µM
CCOc1ccc(NCc2cccn2-c2nnc(N3CCC(C(=O)NCc4ccc(C)cc4)CC3)s2)cc1	GLP1R inv ag inconclusive (no result: GLP-1R agonist, BRCA1 expr up)
Cn1cc(/C=N/n2cnc3scc(-c4ccccc4)c3c2=O)c2ccccc21	GLP1R cytotox inconclusive, GLP1R inv ag 5µM
O=C(COc1ccc(Cl)cc1)N(c1ccc(Cl)cc1)C1CN2CCC1CC2 (centres undefined)	GLP1R cytotox inconclusive, GLP1R inv ag 8.91µM
